High-throughput results: PubChem BioAssay, National Center for Advancing Translational Sciences (NCATS)
PNC assembly inh – inhibitors of perinucleolar compartment assembly | PC3M PTB-GFP, PNC prevalence imaging, 16 h; stronger effect = lower value | AID 2417 | activity change (PNC), negative = inhibition, % at 10 µM | hit rate 3.1% among 140,000;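 active = readout at or below -70, meaning at least 70% loss of cells showing the perinucleolar compartment, a nuclear body marking cancer cells; inconclusive = readout between -30 and a set limit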;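 also: plate controls were DMSO wells for no effect and camptothecin positive control wells for full effect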
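Read-out is percentage of cells bearing a perinucleolar compartment, from automated 20x imaging of fixed, Hoechst-stained PC3M PTB-GFP cells. Cells were seeded 4 h, then exposed 16 h to compound (23 nl of library stock) in duplicate plates.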
ALDH1A1 block – inhibitors of human aldehyde dehydrogenase 1A1; P00352; Purified ALDH1A1, NADH fluorescence, propionaldehyde substrate; Potency, µM (doses to about 75.3 µM), for inactives: at the top dose activity, negative = inhibition, actives largely listed as inhibitors; hit rate 7.3% among 220,000; AID 1030;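 also: potency is read from the fitted curve at half-maximal effect; plate controls were no enzyme wells and a reference inhibitor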
Target sequence (P00352 whole entry, looked up): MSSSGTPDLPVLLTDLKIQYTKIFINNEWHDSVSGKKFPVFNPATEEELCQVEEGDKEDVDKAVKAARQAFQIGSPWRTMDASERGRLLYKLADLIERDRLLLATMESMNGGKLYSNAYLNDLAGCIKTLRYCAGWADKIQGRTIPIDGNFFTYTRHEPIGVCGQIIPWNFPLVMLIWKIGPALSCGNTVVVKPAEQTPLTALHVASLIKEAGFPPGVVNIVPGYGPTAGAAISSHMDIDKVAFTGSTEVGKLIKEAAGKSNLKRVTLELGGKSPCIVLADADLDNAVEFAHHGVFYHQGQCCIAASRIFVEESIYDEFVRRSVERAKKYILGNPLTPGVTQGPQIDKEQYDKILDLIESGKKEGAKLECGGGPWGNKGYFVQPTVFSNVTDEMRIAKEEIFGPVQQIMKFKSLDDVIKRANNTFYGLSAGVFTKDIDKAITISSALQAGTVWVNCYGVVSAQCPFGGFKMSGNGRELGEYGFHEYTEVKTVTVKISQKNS
Luc counter – counter-screen: inhibitors of Kinase-Glo firefly luciferase | Potency, µM (titrated, usually from 38.3 µM), inactives show at the top dose activity change, negative = inhibition, actives largely listed as inhibitors | Kinase-Glo luciferase, ATP luminescence, 8 min | Q27757 | hit rate 0.28% among 200,000; active = well fitted inhibition curve with a large enough effect; inconclusive = small, poorly fitted or top-dose-only effect; also: potency is read from the fitted curve at half-maximal effect; nearly all actives have a fitted effect of over 60% in size
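Substrate mix (final 50 mM imidazole pH 7.2, 50 mM KCl, 7 mM MgCl2, 10 uM ATP, 0.01% Tween 20, 0.05% BSA) plus pin-tool compound, then Kinase-Glo detection mix; 8 min ambient, luminescence read.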
HPGD block – blocks human HPGD enzyme activity; P15428; purified HPGD, NADH fluorescence kinetic, PGE2 substrate; Potency, µM, for inactives: top-dose activity change, negative = inhibition, usual class: inhibitors; hit rate 4.3% among 150,000; AID 894; also: potency is read from the fitted curve at half-maximal effect
Target sequence (P15428 whole entry, looked up): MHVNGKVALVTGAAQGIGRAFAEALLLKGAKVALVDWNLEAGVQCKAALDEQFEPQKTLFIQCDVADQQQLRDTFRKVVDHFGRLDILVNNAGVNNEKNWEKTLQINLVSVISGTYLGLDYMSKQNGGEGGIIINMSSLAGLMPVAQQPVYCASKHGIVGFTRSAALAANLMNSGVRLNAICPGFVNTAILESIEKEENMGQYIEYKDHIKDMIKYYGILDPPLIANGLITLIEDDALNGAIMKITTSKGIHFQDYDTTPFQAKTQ
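NADH formation kinetics: reaction with 30 uM PGE2 and 1 mM NAD+ (final), 20 nM enzyme, Tris-HCl pH 8 with Tween 20, after 15 min compound preincubation at room temperature. Fluorescence change, last versus first of five reads.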
LMNA splice mod – changes lamin A minigene splicing in HeLa cells. hit rate 0.01% among 200,000. HeLa LMNA splicing GFP/RFP minigene ratio, 48 h. Potency, µM (series often up to 46.1 µM), inactives show top-dose ratio change, negative = inhibition, actives largely listed as inhibitors; active = well fitted inhibition curve with a large enough effect in the signal ratio, with a control signal flat, not every such curve was filed as active; inconclusive = small, poorly fitted or top-dose-only effect, or effect the other way, or a change in a side signal; the % refers to the signal ratio; also: potency is read from the fitted curve at half-maximal effect
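S3 HeLa stable clones carrying a lamin A-EGFP splicing minigene plus DsRed2 were seeded at 600 cells/well in Opti-MEM with 2% FBS, pin-dosed and incubated 48 h at 37°C. Acumen cytometry (488 nm) gave the GFP/RFP total-intensity ratio.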
IMPase inh – cell-permeable inhibitors of inositol monophosphatase (IMPase). P97697. CHO-M1 cells, IP1 accumulation, HTRF TR-FRET ratio. inhibition (IP1 accumulation), % at 46.1 µM. 120,000 tested, under 10 active; active = well fitted curve in the direction sought with a large enough effect in the signal ratio, not every such curve was filed as active; inconclusive = small, poorly fitted or top-dose-only effect, or a change in a side signal; inactive = no such curve, though single readings can be large or run the other way; the % refers to the signal ratio;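 also: cells stimulated with carbachol in lithium chloride buffer; plate controls were DMSO basal wells for no effect and reference inhibitor wells for full effect; higher means more IMPase inhibition seen as more IP1 and lower FRET ratio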
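The IP-One HTRF competitive assay in carbachol-stimulated CHO-M1 cells quantifies cellular IP1. Compounds spanned up to 46 uM final, and activity is expressed as AC50 from concentration-response fits of the ratio and donor data.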
Starred values were filed as active, the others as inactive; ? = inconclusive; / = not tested or not shown; [ ] = remark or other dose. Hits are enriched below; roughly 10% of the tested compounds scored in any of these assays. Unless noted, calls follow the shape of the dose curve; as a rule, active = well fitted inhibition curve with a large enough effect (not every such curve was filed as active); inconclusive = small, poorly fitted or top-dose-only effect, or another doubt; inactive = no such curve, though single readings can be large or run the other way. Unless noted, % is scaled to controls: 0 for no effect and ±100 for the full control effect.

SMILES	PNC assembly inh	ALDH1A1 block	Luc counter	HPGD block	LMNA splice mod	IMPase inh
CCOC(=O)CCNC(=O)N1CCN(S(=O)(=O)c2ccc3c(ccn3C)c2)CC1	/	/	/	/	12%[46 µM]	/
O=C(CCn1c(=O)c2cccn2c2ccc(F)cc21)NCc1ccccc1F	/	/	/	/	21%[46 µM]	/
CCOc1cccc(-c2nnc3sc(C4CCCCC4)nn23)c1	?	25µM*	-7%	32µM*	?	-3
CC(=O)Nc1ccc2nc(-c3ccccn3)[nH]c2c1	-17	?	11µM*	?	17%	-5
CCc1ccc(CCC(=O)Nc2nccs2)o1	28	18µM*	-1%	-28%	5%	1
COC(=O)c1ccc(NC(=O)CN2C(=O)CSC2=O)cc1	3	-12%	2%	?	0%	1
CC(C)(c1ccccc1)c1ccc(OCCn2cnc3ccccc3c2=O)cc1	-3	-6%	-4%	-19%	?	12
O=c1c(CCc2ccccc2)nc2cnc(N3CCNCC3)nc2n1Cc1ccc(F)cc1	/	?	-4%	?	/	/
CC1=CC2C(C)(C)CC(=O)C[C@]2(C)CC1COc1ccc2c(c1)CC(=O)C=C2 (some centres undefined)	/	?	1%	?	/	/
Cn1c(=O)cc(SCC(=O)NCCCN2CCOCC2)c2ccccc21	-9	6%	/	/	13%	-6
COc1ccccc1CN1CCC2(CC1)CCN(C(=O)c1cc(C(F)(F)F)cc(C(F)(F)F)c1)CC2	/	5%	-1%	-13%	/	/
O=c1c2cc(-c3ccccc3)sc2ncn1/N=C/c1ccco1	?	?	-3%	?	-5%	4
O=C(Nc1ccc(S(=O)(=O)NCC2CCCO2)cc1)c1ccccc1 (centres undefined)	/	-4%	6%	/	/	/
CC(C)(CO)[C@H](O)C(=O)NCCC(=O)O	/	-12%[20.9 µM]	2%[17.1 µM]	3%	5%	-1[20.6 µM]
CC(C)(C)CC(=O)N1CCC(c2nc3c(nnn3Cc3c(F)cccc3Cl)c(=O)[nH]2)CC1	29	3%	/	/	-4%	12
COC(=O)CCC(=O)Oc1ccc(OC(=O)CCC(=O)OC)cc1	-113*	?	1%	-15%	?	/
Cc1cccn2c(=O)c(/C=C(\C#N)c3nc4ccccc4n3C)c(Oc3ccc(Br)cc3)nc12	/	/	/	/	/	8
O=C(COc1ccccc1F)Nc1ccc2nc(SCc3ccccc3)sc2c1	/	/	/	/	6%[46 µM]	/
O=C(NCc1ccco1)c1cc2sccc2n1Cc1ccccc1	178	?	1%	16µM*	?	6
Cc1ccccc1NC(=O)C1CCN(c2cc(-c3ccccc3)nc3ncnn23)CC1	-114*	?	0%	?	?	-9
Cn1nnc2c(NCc3ccccc3)ncnc21	/	/	/	/	15%[46 µM]	/
COc1cc(/C=C\C(=O)N2CCC=CC2=O)cc(OC)c1OC	/	?	0%[17.1 µM]	-5%	?	-1[20.6 µM]
O=C(O)c1ccc(-c2ccccc2Cl)o1	-7	4%	0%	-22%	-2%	9
O=S(=O)(Nc1ccc(S(=O)(=O)N2CCCCC2)cc1)c1ccc(Br)s1	4	1.4µM*	2%	7%	-16%	13
CCN(c1ccccc1)S(=O)(=O)c1c(-c2ccc(C)cc2)csc1C(=O)OC	/	/	/	/	-20%[46 µM]	/
SMILES	PNC assembly inh	ALDH1A1 block	Luc counter	HPGD block	LMNA splice mod	IMPase inh
O=C(Cn1nc(Cl)nc1Cl)c1ccc2c(c1)OCCO2	54	1.1µM*	-2%	-5%	-4%	-13
O=C(CSc1cn(Cc2ccccc2)c2ccccc12)NCc1ccc(F)cc1	60	7.9µM*	1%	-8%	15%	/
CCC(C)NC(=O)/C=C1\Sc2ccccc2NC1=O (centres undefined)	28	?	1%	?	-2%	6
Cc1cc2ccccc2n1CCNC(=O)c1ccc(S(=O)(=O)N2CCCCC2)cc1	69	3.2µM*	-1%	-19%	?	-17
O=C1Cc2cc(S(=O)(=O)N3CCCCC3)cc3c2N1CCC3	/	/	/	/	10%[46 µM]	/
CCc1nnc(NC(=O)c2ccc3ccccc3n2)s1	/	18µM*	?	/	/	/
CCOC(=O)C1=C(C)N(Cc2ccccc2)C(=O)NC1c1ccc(OC)cc1 (centres undefined)	24	?	-7%	-14%	15%	-4
O=C(CCN1CCCCCC1)c1ccccc1	?	6.3µM*	-2%	-8%	-6%	2
CC(C)Cc1nn2c(=O)cc(COC(=O)c3ccccc3NC(=O)c3ccccc3)nc2s1	/	/	/	/	-1%[46 µM]	/
COC(=O)c1c(NC(C)=O)sc2c1CCCC2	34	25µM*	0%	-23%	2%	5
BrC/C=C/CBr	/	25µM*	/	-2%	/	/
Cc1cccn2c(=O)c(C(=O)N3CCN(c4ccccc4)CC3)cnc12	/	/	/	/	-3%[46 µM]	/
Cc1cc(C(=O)CN2C(=O)c3ccccc3S2(=O)=O)c(C)n1-c1ccccc1	28	?	-1%	-8%	8%	16
COc1cccc(-c2csc(N3CCN(C(=O)Nc4ccccc4Cl)CC3)n2)c1	/	22µM*	0%	/	?	/
CC1(C)CNC(=O)c2sc(NC(=O)c3ccccc3)nc2C1	/	?	-4%	/	1%[9.22 µM]	/
CSc1cccc(NC(=O)c2nnn(Cc3ccccc3)c2N)c1	-10	-9%	0%	-9%	0%	4
O=C(O)CSc1nnc(Cn2nnc3ccccc32)n1CCc1ccccc1	?	-6%	0%	?	3%	4
FC(F)(F)c1ccc(/C=N/N2CCN(Cc3ccccc3)CC2)cc1	?	-1%	0%	1%	?	/
Cc1ccc(-c2noc(CN3CCN(c4ccccc4F)CC3)n2)cc1	?	11µM*	2%	-14%	-23%	12
CCCN(C(=O)CSc1nnc(-c2ccoc2C)n1N)C1CCS(=O)(=O)C1 (centres undefined)	?	20µM*	11%	-20%	0%	-1
Cc1ccc(S(=O)(=O)NC(=O)Nc2cc(C)ccc2F)cc1	14	28µM*	3%	-4%	?	7
Cc1cnc(C(=O)Nc2ccc(C(=O)N(C)C3CCCCC3)cc2)cn1	-21	9%	1%	13µM*	3%	5
COCCNc1c2c(nc3c(-c4ccccc4)c(C)nn13)CCCC2	79	-9%	-6%	-12%	1%	5
